For 41 compounds, cytotoxicity call results are on record in the antibiotic and cytotoxicity screens of Wong et al. (2023).

Screen size: about 39,000 compounds; about 3,300 (8.5%) were called active. The list comes from a sample in which actives are over-represented; it also holds similar structures and randomly drawn compounds.

The experiment concerns HepG2. Kind of experiment: cytotoxicity call (relative viability < 0.9). The conditions noted are these: 10 µM.
In the case of `Cc1noc(C)c1S(=O)(=O)Nc1ccc2c(c1)C(=O)N([C@@H](C)CO)C[C@H](C)[C@H](CN(C)S(=O)(=O)c1ccc(Cl)cc1)O2`, the cytotoxicity call was “inactive”.
With `COc1ccc(S(=O)(=O)N(C)C[C@H]2Oc3ccc(NC(=O)NC(C)C)cc3CC(=O)N([C@@H](C)CO)C[C@H]2C)cc1`, the cytotoxicity call was “inactive”.
Regarding `C[C@@H]1CCCCO[C@H](CN(C)S(=O)(=O)c2ccccc2)[C@@H](C)CN([C@@H](C)CO)C(=O)c2cc(NC(=O)c3ccccc3)ccc2O1`, the cytotoxicity call is “inactive”.
In the case of `COc1ccc(S(=O)(=O)Nc2ccc3c(c2)C(=O)N([C@@H](C)CO)C[C@@H](C)[C@@H](CN(C)C(=O)Nc2ccc(C(F)(F)F)cc2)OCCCC[C@@H](C)O3)cc1`, the cytotoxicity call is “active”.
As for `C[C@H]1CCCCO[C@H](CN(C)C)[C@@H](C)CN([C@@H](C)CO)C(=O)c2cc(NC(=O)Nc3cccc4ccccc34)ccc2O1`, the cytotoxicity call was “inactive”.
Turning to `C[C@@H]1CCCCO[C@@H](CN(C)C(=O)Cc2ccccc2)[C@@H](C)CN([C@H](C)CO)C(=O)c2cc(NC(=O)C3CCCCC3)ccc2O1`, the cytotoxicity call is “inactive”.
On to `COc1ccc(CN(C)C[C@@H]2OCCCC[C@H](C)Oc3ccc(NC(=O)NC(C)C)cc3C(=O)N([C@H](C)CO)C[C@@H]2C)cc1`, for which the cytotoxicity call is “inactive”.
Take `CCCNS(=O)(=O)c1c[nH]c(C(=O)OC)c1`: the cytotoxicity call is “inactive”.
For `C[C@H]1CN([C@@H](C)CO)C(=O)c2cc(C#CCN(C)C)cnc2O[C@H]1CN(C)C(=O)c1ccc2c(c1)OCO2`, the cytotoxicity call was “inactive”.
Then `C[C@@H]1CN([C@H](C)CO)C(=O)c2cc(-c3cncnc3)cnc2O[C@H]1CN(C)C(=O)Nc1ccc2c(c1)OCO2`, with “inactive”.
For `C[C@@H]1CCCCO[C@@H](CN(C)Cc2ccc(C(=O)O)cc2)[C@H](C)CN([C@H](C)CO)C(=O)c2cc(NC(=O)CCC(F)(F)F)ccc2O1`, the cytotoxicity call was “active”.
As for `NC(=O)NCCC[C@H](N)C(=O)O`, the cytotoxicity call was “inactive”.
On to `C[C@@H]1CN([C@@H](C)CO)C(=O)c2cc(NC(=O)Nc3cccc4ccccc34)ccc2O[C@@H](C)CCCCO[C@H]1CN(C)Cc1ccncc1`, for which the cytotoxicity call was “inactive”.
Regarding `Cc1ccc(S(=O)(=O)Nc2ccc3c(c2)C(=O)N([C@@H](C)CO)C[C@H](C)[C@H](CN(C)Cc2ccc4c(c2)OCO4)OCCCC[C@@H](C)O3)cc1`, the cytotoxicity call was “inactive”.
As for `C[C@@H]1CCCCO[C@H](CN(C)S(=O)(=O)c2ccc(Cl)cc2)[C@@H](C)CN([C@H](C)CO)C(=O)c2cc(NC(=O)Nc3ccc(C(F)(F)F)cc3)ccc2O1`, the cytotoxicity call is “active”.
For `C[C@H]1CN([C@@H](C)CO)C(=O)c2cc(C3=CCCC3)cnc2O[C@H]1CN(C)C(=O)c1ccc2c(c1)OCO2`, the cytotoxicity call is “active”.
Then `C[C@@H]1CCCCO[C@@H](CN(C)C(=O)Nc2ccc(C(F)(F)F)cc2)[C@H](C)CN([C@@H](C)CO)C(=O)c2cc(NC(=O)NC3CCCCC3)ccc2O1`, with “inactive”; and `C[C@@H]1CN([C@@H](C)CO)C(=O)c2cc(NC(=O)Cc3cn(C)c4ccccc34)ccc2O[C@@H]1CN(C)CC1CCCCC1`, with “inactive”; and `C=C(C)[C@]1(O)OC(=O)C=C1OC`, with “inactive”.
For the compound `CCCCNc1ccccc1`, the cytotoxicity call is “inactive”.
Then `COc1ccc(C(=O)Nc2ccc(CN3C(=O)[C@@]4(O[C@@H](CC(=O)N5Cc6ccccc6C[C@H]5CO)[C@H]([Si](C)(C)c5ccc(OC)cc5)[C@H]4C)c4ccccc43)cc2)cc1`, with “inactive”.
As for `CCc1ccc(NC(=O)C2CCN(S(=O)(=O)c3c(C)[nH]c(=O)[nH]c3=O)CC2)cc1`, the cytotoxicity call was “active”.
To `COc1ccc(S(=O)(=O)N(C)C[C@@H]2Oc3cc(Br)ccc3S(=O)(=O)N([C@H](C)CO)C[C@@H]2C)cc1` belongs “inactive”; to `COc1ccc(S(=O)(=O)N(C)C[C@H]2Oc3ccc(NS(=O)(=O)c4cccs4)cc3C(=O)N([C@H](C)CO)C[C@H]2C)cc1`, “inactive”; to `C[C@@H]1CN([C@H](C)CO)C(=O)c2cc(NC(=O)Nc3ccc(F)cc3)ccc2O[C@@H](C)CCCCO[C@H]1CN(C)C(=O)Nc1ccc(F)cc1`, “active”.
As to `C[C@H](CO)N1C[C@H](C)[C@H](CN(C)Cc2ccccc2)Oc2c(NS(=O)(=O)c3cn(C)cn3)cccc2C1=O`, the cytotoxicity call is “inactive”.
For the compound `C=CCN1C(=O)[C@@]2(O[C@@H](CCO)[C@H]([Si](C)(C)c3ccc(OC)cc3)[C@H]2C)c2cc(N3C(=O)c4cccc5cccc3c45)ccc21`, the cytotoxicity call is “active”.
Regarding `C[C@H]1[C@H]([Si](C)(C)F)[C@@H](CCO)O[C@]12C(=O)N(Cc1cccc(N3C(=O)COc4ccccc43)c1)c1ccccc12`, the cytotoxicity call was “inactive”.
Take `C[C@@H]1CN([C@H](C)CO)C(=O)c2cc(NC(=O)C3CCCCC3)ccc2O[C@@H](C)CCCCO[C@H]1CN(C)C(=O)Cc1ccccc1`: the cytotoxicity call was “inactive”.
Then `C[C@@H]1CN([C@H](C)CO)C(=O)c2cccc(NC(=O)c3ccncc3)c2O[C@@H]1CN(C)S(=O)(=O)c1ccccc1`, with “inactive”; and `C[C@H]1CN([C@@H](C)CO)C(=O)Cc2cc(NC(=O)Nc3cccc4ccccc34)ccc2O[C@@H]1CN(C)Cc1ccc(Cl)c(Cl)c1`, with “inactive”.
Take `COc1ccc(CN(C)C[C@H]2OCCCC[C@@H](C)Oc3ccc(NC(=O)Nc4ccc(F)cc4)cc3C(=O)N([C@@H](C)CO)C[C@@H]2C)cc1`: the cytotoxicity call was “active”.
As for `C[C@H](CO)N1C[C@H](C)[C@@H](CN(C)S(=O)(=O)c2ccc(F)cc2)OCCCC[C@H](C)Oc2ccc(NC(=O)C3CCCCC3)cc2C1=O`, the cytotoxicity call was “inactive”.
Regarding `COc1ccc(S(=O)(=O)N(C)C[C@H]2Oc3c(NC(=O)Nc4cccc5ccccc45)cccc3C(=O)N([C@H](C)CO)C[C@H]2C)cc1`, the cytotoxicity call was “inactive”.
`O=C(C[C@@H]1C=C[C@@H](NC(=O)C2CC2)[C@H](CO)O1)NCCCN1CCOCC1`: the cytotoxicity call is “inactive”.
On to `C[C@H](CO)N1C[C@H](C)[C@H](CN(C)Cc2ccc(Oc3ccccc3)cc2)OCc2ccccc2-c2ccccc2C1=O`, for which the cytotoxicity call was “inactive”.
In the case of `C[C@H]1CN([C@@H](C)CO)C(=O)Cc2cc(NS(=O)(=O)c3ccc(F)cc3)ccc2O[C@H]1CN(C)Cc1ccc(Cl)c(Cl)c1`, the cytotoxicity call is “active”.
For the compound `C[C@@H]1CN([C@H](C)CO)S(=O)(=O)c2ccc(C#C[C@@H](C)O)cc2O[C@H]1CN(C)C(=O)c1ccncc1`, the cytotoxicity call was “inactive”.
In the case of `Nc1nc(N)c2c(n1)CCCC2`, the cytotoxicity call was “inactive”.
As to `CC(C)(C)S(=O)N1Cc2cc(C(=O)Nc3ccc(-c4ccccc4)cc3)nc(-c3cccc(C#CCC4CCCC4)c3)c2[C@@H]1CCO` (stereo partly specified), the cytotoxicity call was “inactive”.
`CN(CC(=O)NC1CCCC1)S(=O)(=O)c1ccc2c(c1)c(=O)n(C)c(=O)n2C`: the cytotoxicity call is “inactive”.
